# Screening data from PubChem.
# TDP43 rescue: inhibitors of TDP-43 toxicity in yeast. TDP-43 expressing yeast growth rescue, BacTiter-Glo, 24 h. Potency, µM (doses to about 46.1 µM), without a hit: at the top dose growth rescue (activation), most hits filed as activators. 1.8% of 410,000 active. AID 652104; further: % of control where 0% means no effect; nearly all actives have a fitted effect of over 50% in size
#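 Galactose-induced TDP-43 yeast, OD600=0.02, compound pinned; 24 hr, 30 deg C; BacTiter-Glo luminescence for growth. Inhibitors of TDP-43 toxicity read as activators.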
# aSyn rescue: alpha-synuclein toxicity inhibition in yeast; AID 652106; Potency, µM (titrated, usually from 46.1 µM), for the others: at the highest dose growth rescue (activation), most hits filed as activators; Yeast expressing alpha-synuclein, growth rescue, BacTiter-Glo, 24 h; 0.14% of 370,000 active; further: % of control where 0% means no effect; nearly all actives have a fitted effect of over 65% in size
#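 Galactose-induced alpha-syn yeast (OD600=0.02, raffinose-pregrown) + pinned cpd, 24 hr, 30 deg C; growth by BacTiter-Glo luminescence. Growth restoration scores as activation.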
# Abeta rescue: A-beta toxicity reversal in yeast; yeast expressing A-beta42, growth rescue, OD600, 48 h; response scale: 0% DMSO, 100% iron-clioquinol control; 0.063% of 410,000 active; Potency, µM (highest dose often 46.1 µM), usual class: activators; further: nearly all actives have a fitted effect of over 55% in size
#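 Yeast A-beta toxicity model in growth medium with pinned compounds, 48 h at 30 C; growth read as absorbance at 600 nm. Normalized to FeCl3/clioquinol equimolar mix (positive) and DMSO (negative).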
# PTAP TSG101 blk: blocks PTAP/TSG101 interaction to inhibit HIV-1 budding. Fluorescence polarization, FITC-PTAP peptide / Tsg101 binding. Potency, µM (top dose mostly 115 µM), for the others: at the highest dose activity change, negative = inhibition, hits mostly inhibitors. 340,000 tested, under 10 active. AID 493005; active means well fitted inhibition curve with a large enough effect in the main read-out, with a control signal flat, not every such curve was filed as active; inconclusive means small, poorly fitted or top-dose-only effect, or effect the other way, or a change in a side signal; inactive means no such curve, though single readings can be large or run the other way; further: % of control where 0% means no effect
# Target sequence (Q99816 whole entry, looked up): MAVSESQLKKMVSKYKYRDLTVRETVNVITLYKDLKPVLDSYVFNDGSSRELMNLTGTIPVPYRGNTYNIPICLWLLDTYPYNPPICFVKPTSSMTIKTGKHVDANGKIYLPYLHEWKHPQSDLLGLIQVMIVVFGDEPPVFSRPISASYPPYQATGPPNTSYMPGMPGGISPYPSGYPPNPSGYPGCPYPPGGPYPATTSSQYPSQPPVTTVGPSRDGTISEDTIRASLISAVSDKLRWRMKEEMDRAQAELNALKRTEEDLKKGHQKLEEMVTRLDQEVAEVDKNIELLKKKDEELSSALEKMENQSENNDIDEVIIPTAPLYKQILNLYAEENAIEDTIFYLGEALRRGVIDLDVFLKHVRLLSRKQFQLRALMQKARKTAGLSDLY
#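 Fluorescence anisotropy tracks displacement of a FITC-tagged PTAP peptide (50 nM) from the Tsg101 binding domain (10 uM), following a 20 min room-temperature incubation at pH 7.5.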
# FUS suppressor: suppressors of FUS proteinopathy in yeast; S. cerevisiae FUS-expressing, growth rescue, OD600, 24 h; Potency, µM (top dose mostly 76.6 µM), hits mostly activators; 0.24% of 390,000 active;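 further: plate controls were DMSO vehicle for no effect and reference control for full effect; nearly all actives have a fitted effect of over 55% in size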
#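 Steps: raffinose overnight preculture; dilution to OD 0.005 in 2% galactose minimal medium; compound addition (concentration series); 24hr at 30C, 99% humidity; absorbance read at 600 nm.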
# Active calls of the source: *; i = inactive; ? = inconclusive; . = not tested or not shown; ! = not active in a repeat. A selection: hits, their analogues and other compounds. The true share with any hit is near 2.1%. Unless noted, the call rests on the fitted dose curve; in most records, active means well fitted curve in the direction sought with a large enough effect; inconclusive means small, poorly fitted or top-dose-only effect, or another doubt; inactive means no such curve, though single readings can be large; an effect the other way counts as inactive or inconclusive. Potency means the concentration at half of the fitted maximal effect.
SMILES,TDP43 rescue,aSyn rescue,Abeta rescue,PTAP TSG101 blk,FUS suppressor
Cc1ccc(-c2cc(N)n[nH]2)cc1,-16.8%,-6.5%,i,-9.8%,28.2µM*
COC(=O)c1ccccc1NC(=O)CCC(=O)N1CC(C)Sc2ccccc21 (configuration not stated),17.8µM*,.,i,.,i
Clc1ccc(-c2noc3ncnc(NCCc4ccccc4)c23)cc1,17.8µM*,-2.2%,i,.,i
COc1ccc(-c2cc(C(C)=O)c(C)n2CCC(=O)Nc2cc(Cl)ccc2C)cc1,5.8%,.,i,.,i
O=C(O)/C=C/c1ccccc1Oc1ccccc1,17.8µM*,29.8%,i,-2.0%,i
CCN(CCCN(C)C)c1ccc(/C=C/c2ccnc3ccccc23)cc1,.,2.1%,.,.,.
COc1ccc(CCNC(=O)c2cnc3sc(N4CCOCC4)nn3c2=O)cc1OC,4.8%,.,i,.,i
COc1cc(F)cc(-c2ccc3c(c2)c(-c2cccs2)c(-c2cc(OC)cc(OC)c2)n3C)c1,7.0%,-1.2%,i,5.7%,i
CN(C)c1cccc(NC(=O)c2cccc3c(-c4ccc(F)c(F)c4)coc23)c1,14.1µM*,4.5%,i,.,i
CC(C)Oc1ccc(C(=O)N2CCC(c3nc4ccccc4o3)CC2)cc1,27.1%,.,i,.,i
c1ccc(-c2ncnc3ccccc23)cc1,12.6µM*,-2.9%,i,0.7%,.
COc1cccc(N2CCN(C(=O)c3cc(-c4ccc(F)cc4)[nH]c3C)CC2)c1,0.0%,?,i,1.1%,?
Cc1ccc(C)c(NC(=O)C(OC(=O)c2cnc(C)cn2)c2ccccc2)c1 (configuration not stated),22.8%,4.1%,i,1.6%,i
CCCCCCOc1ccc(C2C(=O)N(C3CCCCC3)CC(=O)N2CCC)cc1 (configuration not stated),15.6%,.,i,.,i
CCN=c1scc(-c2ccco2)n1/N=C/c1ccc(OC)c(O)c1,?,-2.8%,i,-1.3%,.
Cc1ccc(OCC(=O)NNC(=O)c2ccc(NC(=O)C3CC3)cc2)c(C)c1,11.4%,-0.3%,i,-1.6%,i
COc1ccc(CCn2c(C)cc(C(=O)CCl)c2C)cc1OC,15.8µM*,-7.5%,i,-11.3%,i
O=C(NCCc1csc(-c2ccc(Cl)cc2)n1)c1ccco1,15.8µM*!,-13.9%,i,2.3%,i
CC1C(=O)N(Cc2cn(Cc3ccco3)nn2)CCS(=O)(=O)N1Cc1ccc(-c2ccc(Cl)cc2)cc1 (configuration not stated),35.5µM*,3.0%,i,.,?
COc1cc(/C=C/C(=O)c2ccc3c(c2)OCCO3)cc(Br)c1OCC(=O)N(C)C,25.1µM*,10.7%,i,-1.3%,?
CC(C)Cn1cc(C(=O)N2CCN(c3cccc(Cl)c3)CC2)c2c3ccccc3n(C)c2c1=O,-9.7%,.,i,.,35.5µM*
C/C=C/c1ccccc1OCCCN1CCC(C(O)(c2ccccc2)c2ccccc2)CC1,.,.,.,.,i
Cc1ccc(-c2nc(C(=O)NCc3ccccc3Cl)c3n2CCCCC3)cc1,35.5µM*,12.4%,i,.,?
CC(C)C(=O)N1CCN(c2ccc([N+](=O)[O-])c(NC(C)c3ccccc3)c2)CC1 (configuration not stated),20µM*,-0.6%,i,-2.7%,?
CCn1c(C)c(C)c2cc(C(=O)N3CCN(c4ccccc4)CC3)ccc21,22.4µM*,20.5%,i,-0.7%,?
SMILES,TDP43 rescue,aSyn rescue,Abeta rescue,PTAP TSG101 blk,FUS suppressor
O=C(Nc1nc2ccc(S(=O)(=O)N3CCCCC3)cc2s1)c1ccncc1,8.8%,-12.0%,i,0.1%,35.5µM*
CCc1nc2c(OCCC3CCCCC3)cccn2c1N(C)C(=O)c1ccc(OC)cc1,-0.6%,7.2%,i,.,22.4µM*
COC(=O)[C@]12CCCCC=C1N(CCc1ccc(OC)c(OC)c1)C(=O)[C@H](CC(=O)NCc1ccccc1)C2,0.0%,1.4%,i,.,?
COCCN=c1scc(-c2ccccc2)n1/N=C/c1c[nH]c2ccccc12,11.2µM*,1.7%,i,-13.5%,i
CC(C)(C)OC(=O)N1CCc2onc(-c3ccc(Cl)cc3)c2C1=O,?,10.7%,i,.,i
c1ccc2c(c1)Cn1c-2nc2ccccc21,-36.8%,-10.0%,i,-4.4%,i
COc1ccc(-c2csc(C(O)c3ccc(F)c(OC)c3)n2)cn1 (configuration not stated),35.5µM*,19.3%,i,.,i
